In PubChem BioAssay (NCI):
The panel holds about 83,000 compounds, 20% with a hit somewhere; the sample as a whole holds those more often.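 Single-dose data. Exposure time 48 hours. Values below 10 considered active.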 The source made the active and inactive calls.

Experiments:
Assay in all cases: NCI-60 one-dose screen, 48 h (100 = growth as untreated, 0 = no growth, -100 = all killed)
Conditions in all cases: 10 µM unless noted
[1] = test system: NCI-H23 lung
[2] = test system: NCI-H226 lung
[3] = test system: NCI-H322M lung
[4] = test system: HOP-62 NSCLC
[5] = test system: NCI-H460 lung
[6] = test system: HOP-92 NSCLC
[7] = test system: NCI-H522 lung
[8] = test system: A549/ATCC NSCLC
[9] = test system: 786-0 renal
[10] = test system: COLO 205 colon
[11] = test system: DU-145 prostate
[12] = test system: K-562 leukemia
[13] = test system: MALME-3M melanoma
[14] = test system: MDA-MB-231 breast
[15] = test system: RXF 393 renal
[16] = test system: SF-268 CNS
[17] = test system: SF-295 CNS
[18] = test system: SF-539 CNS
[19] = test system: UACC-257 melanoma
[20] = test system: M14 melanoma

Measured: growth

Cc1ccc(S(=O)(=O)Nc2ccc(-c3ccc4c(c3)NC(=O)/C4=C\c3ccc[nH]3)cc2)cc1
inactive: [1] 33.8% | [2] 94% | [3] 68.3% | [4] 96.5% | [5] 22% | [6] 93.4% | [7] 87.2% | [8] 52.8% | [9] 101% | [10] 93.3% | [11] 65.6% | [12] 42.2% | [13] 90% | [14] 97.4% | [15] 96.4% | [16] 111% | [17] 93.8% | [18] 93.8% | [19] 110% | [20] 90.9%

O=C1Nc2cc(-c3ccc(NS(=O)(=O)c4ccc(F)c(Cl)c4)cc3)ccc2/C1=C/c1ccc[nH]1
active: [1] -25.5% | [5] -10.6% | [7] 6.92% | [8] 3.71% | [14] -6.71% | [18] -34.8%
inactive: [2] 37% | [3] 26.4% | [4] 27.2% | [6] 37.2% | [9] 35.6% | [10] 35.4% | [11] 20% | [12] 17.3% | [13] 50.3% | [15] 29.5% | [16] 60.1% | [17] 53.6% | [19] 29.7% | [20] 48.4%

COc1ccc(NC(=O)Nc2nc3ccc([N+](=O)[O-])cc3s2)cc1
active: [1] -2.33% | [2] 6.28% | [5] 3.86% | [6] -5.8% | [7] 1.25% | [12] 9.59% | [13] -1.52% | [15] -0.305% | [18] 7.77%
inactive: [3] 13.1% | [4] 25.4% | [8] 30.2% | [9] 35.3% | [10] 67.9% | [11] 24.8% | [14] 46.1% | [16] 38.6% | [17] 35.6% | [19] 16% | [20] 57.6%

COc1cc(/C=N/NC(=O)c2ccc(OCc3nc4ccc(Cl)cc4[nH]3)cc2)cc(OC)c1OC
inactive: [1] 34.7% | [2] 35.5% | [3] 55.1% | [4] 64.2% | [5] 44.7% | [6] 118% | [7] 26.2% | [8] 59.2% | [9] 29.3% | [10] 29.3% | [11] 64.5% | [12] 14.7% | [13] 14.1% | [14] 52.8% | [16] 70% | [17] 13.2% | [18] 30.2% | [19] 42.3% | [20] 42.6%
active: [15] -26.2%

NS(=O)(=O)c1ccc(Nc2nc(N/N=C/c3cc(Br)c(O)c(Br)c3)nc(Nc3ccccc3)n2)cc1
active: [6] -4.41% | [14] -0.169% | [18] -25.8%
inactive: [1] 27.7% | [2] 54.7% | [3] 37.6% | [4] 27% | [5] 99.8% | [7] 49.4% | [8] 97.6% | [9] 25.1% | [10] 88% | [11] 50.6% | [12] 14.3% | [13] 42% | [15] 54% | [16] 21% | [17] 43.8% | [19] 97.4% | [20] 59.4%

COC(=O)c1cc(C(=O)CBr)n2c1ccc1c3ccccc3ccc12
inactive: [1] 51.4% | [2] 53.4% | [3] 82.8% | [4] 48.9% | [5] 39.4% | [6] 53.2% | [7] 59.1% | [8] 31.3% | [9] 52.1% | [10] 38.7% | [11] 69.3% | [12] 43% | [13] 51.2% | [14] 69.8% | [15] 67% | [16] 74.7% | [17] 37.2% | [18] 43.6% | [19] 82.6% | [20] 69.5%

COc1ccc(NC(=O)CSc2nnc(-c3ccc(-c4nc5ccccc5[nH]4)cc3)o2)cc1
inactive: [1] 11.9% | [2] 20.3% | [3] 74.3% | [6] 10.8% | [10] 49.2% | [12] 22.2% | [13] 10.2% | [14] 19.2% | [16] 49.6% | [17] 74.8% | [19] 36.4%
active: [4] -15.8% | [5] 0.884% | [7] 0.861% | [8] 6.46% | [9] -33.8% | [11] 5.8% | [15] -54.4% | [18] -86.6% | [20] 1.64%
